In PubChem BioAssay (EPA / NIEHS):
Calls of active or inactive are those of the source. Rule for the calls: active = hit-call score of the fitted dose curve at least 0.9, where 1 is the maximum; inactive = score below 0.9.

experiment: ATG_TAL_CIS: Attagene CIS-FACTORIAL HepG2 Assay for human TAL Basal Promoter (AID 2282966); conditions: HepG2 Attagene cis-factorial TAL promoter reporter; actives raise or lower the signal
Method: ATG_CIS is a cell-based, multiplexed-readout assay that uses HepG2, a human liver cell line, with measurements taken at 24 hours after chemical dosing in a 24-well plate.ATG_TAL_CIS is one of 52 assay component(s) measured or calculated from the ATG_CIS assay. It is designed to make measurements of mRNA induction, a form of inducible reporter, as detected with fluorescence intensity signals by Reverse transcription polymerase chain reaction (RT-PCR) and Capillary electrophoresis technology.Data from the assay component ATG_TAL_CIS was analyzed into 1 assay endpoint. This assay endpoint, ATG_TAL_CIS, was analyzed with bidirectional fitting relative to DMSO as the negative control and baseline of activity. Using a type of inducible reporter, measures of mRNA for gain or loss-of-signal activity can be used to understand the background control at the transcription factor-level as they relate to the gene . Furthermore, this assay endpoint can be referred to as a secondary readout, because this assay has produced multiple assay endpoints where this one serves a background control function. To generalize the intended target to other relatable targets, this assay endpoint is annotated to the background measurement intended target family, where the subfamily is internal marker.
Human liver HepG2 cells are transiently transfected with multiple reporter transcription units (MRTUs) in 6-well plates using FuGene 6 reagent (Roche; 3 ml FuGene/1 mg DNA). The MRTU constructs are regulated by a cis-regulating element (promoter). […] A major difference between the CIS and TRANS system is that in CIS activities of endogenous TFs are measured, whereas the TRANS assay evaluates changes in activities of exogenous, chimeric NR-Gal4 proteins. […] At the end of 24 hour incubation, total RNA was isolated using TriZol reagent (Invitrogen). The isolated RNA is then reverse-transcribed using oligo(dT) primer and Mo-MLV reverse transcriptase (Invitrogen) with DNAse I (Ambion) treatment for 30 min. The one-tenth of the produced cDNA was amplified by PCR using Taq DNA polymerase (Invitrogen) and two reporter sequence-specific primers. The PCR products were fluorescently labeled by primer extension with 6-arboxyfluorescein (6-FAM) 5'-labeled reporter sequence-specific primer (2 min at 95 C, 20 s at 68 C and 10 min at 72 C) and these products were digested with 5U of HpaI (New England Biolabs) for 2h at 37 C. The fragments were purified using Qiaquick PCR columns (Qiagen), analyzed on an ABI 3130xL genetic analyzer (Applied Biosystems) with peak positions identified by using a set of X-rhodamine (ROX)-labeled MapMarker1000 molecular weight standards (BioVentures). The raw capillary electrophoresis data was processed using Attagraph software (Attagene).

| SMILES | outcome | AC50 |
| --- | --- | --- |
| C[C@H]1O[C@@H](O[C@H]2[C@@H](O)C[C@H](O[C@H]3[C@@H](O)C[C@H](O[C@H]4CC[C@@]5(C)[C@H](CC[C@@H]6[C@@H]5C[C@@H](O)[C@]5(C)[C@@H](C7=CC(=O)OC7)CC[C@]65O)C4)O[C@@H]3C)O[C@@H]2C)C[C@H](O)[C@@H]1O | inactive |  |
| CCCCCCCCCCCCN1CCCCCC1=O | inactive |  |
| CN(C)c1ccncc1 | inactive |  |
| O=C(CS)OCCOC(=O)CS |  | 62.2 µM (active) |
| Clc1ccc(C(c2ccccc2Cl)C(Cl)Cl)cc1 (stereo not given) |  | 23.7 µM (active) |
| CCCCC(CC)(CO)CO | inactive |  |
| C=CCCCCCCCCCC | inactive |  |
| O=C(O)COCC(=O)O | inactive |  |
| CC1(C)O[C@@H]2[C@@H](CO[C@@]3(COS(N)(=O)=O)OC(C)(C)O[C@@H]23)O1 | inactive |  |
| Oc1c(Cl)cc(Cl)c(Cl)c1Cc1c(O)c(Cl)cc(Cl)c1Cl | inactive |  |
| Cc1ccc(S(N)(=O)=O)cc1 | inactive |  |
| COc1cc(CCC(C)=O)ccc1O | inactive |  |
| O=C1OC2(c3ccccc31)c1ccc(O)c(Br)c1Oc1c2ccc(O)c1Br | inactive |  |
| COc1cc(Cl)c(OC)cc1N | inactive |  |
| Cc1ccc(N)c(S(=O)(=O)O)c1 | inactive |  |
| CCCSc1ccc2nc(NC(=O)OC)[nH]c2c1 | inactive |  |
| CCO/C=C1\N=C(c2ccccc2)OC1=O | inactive |  |
| CC1=C(Br)C(=O)C(Br)=C/C1=C(/c1ccccc1S(=O)(=O)O)c1cc(Br)c(O)c(Br)c1C | inactive |  |
| C1CCCCC1 | inactive |  |
| Nc1ccn([C@H]2CS[C@@H](CO)O2)c(=O)n1 | inactive |  |

| SMILES | outcome | AC50 |
| --- | --- | --- |
| CCC(=O)O[C@@H]1C[C@H]2CC[C@]1(C)C2(C)C | inactive |  |
| [Cl][Au]([Cl])[Cl] | inactive |  |
| Nc1c(Cl)cc(Cl)cc1[N+](=O)[O-] | inactive |  |
| [O-]n1ccccc1=S.[O-]n1ccccc1=S.[Zn+2] | inactive |  |
| Cc1cc(=O)oc2cc(N(C)C)ccc12 | inactive |  |
| CCCC(O)C(O)CO (stereo not given) | inactive |  |
| COCCc1ccc(OCC(O)CNC(C)C)cc1 (stereo not given) | inactive |  |
| CCCCCCCC/C=C\CCCCCCCC(=O)OCC | inactive |  |
| C=CC(C)C#N (stereo not given) | inactive |  |
| CCCCCCCCC=CCCCCCCCC1=NCCN1CCO | inactive |  |
| C#CC(C)N(C)C(=O)Nc1ccc(Cl)cc1 (stereo not given) | inactive |  |
| COC(C)(C)CCO | inactive |  |
| COCCOC(=O)c1ccccc1C(=O)OCCOC | inactive |  |
| CC1CC(O)CC(C)(C)C1 (stereo not given) | inactive |  |
| CC1CCC(C(C)C)C(O)C1 (stereo not given) | inactive |  |
| CN(C)CCOc1ccc(/C(=C(/CCCl)c2ccccc2)c2ccccc2)cc1 | inactive |  |
| CC/C=C\CC/C=C/CO | inactive |  |
| CCCCCCCCCC(=O)OC | inactive |  |
| CCOC(=O)c1ccc(N)cc1 | inactive |  |
| C=C(C#N)C(=O)OCC | inactive |  |
